Screens (PubChem)
A selection: hits, their analogues and other compounds. The true share with any hit is near 3.6%.
SARS 3CLpro inh: SARS-CoV 3CLpro protease inhibitors, primary screen, biochemical, quenched FRET | Replicase polyprotein 1ab (Severe acute respiratory syndrome coronavirus), P0C6X7 | recombinant SARS-CoV 3CLpro, quenched FRET peptide cleavage | inhibition, % at 6 µM | 290,000 tested, 0.14% active | AID 1706, 2009; in the data active = inhibition above about 12%
BoNT A protease: BoNT/A light chain protease inhibitors, primary screen, biochemical, flow cytometry, MLPCN library; Botulinum neurotoxin type A light chain protease (Clostridium botulinum A str. ATCC 3502); multiplex microsphere protease substrate cleavage; inhibition, % at 10 µM; 360,000 tested, 0.17% active
BoNT-F LC inh: BoNT/F light chain protease inhibitors, primary screen, biochemical, flow cytometry, MLPCN library | inhibition, % at 10 µM | Multiplex microsphere protease cleavage assay | 360,000 tested, 0.22% active; in the data active = inhibition above about 35%, passing the limit was not always enough; inconclusive = no clear call, values can overlap the other calls
Autofluor counter: counter-screen for toxin protease inhibitors: compound fluorescence. 360,000 tested, 3.1% active. compound autofluorescence counterscreen, microsphere flow cytometry; active compounds read high. AID 624483. fluorescence intensity (no concentration beside the values); in the data active = fluorescence intensity above about 16000; inconclusive = no clear call, values can overlap the other calls
BJeLR viability: MLPCN primary cell-based screen for lethality selective to Ras in HRASV12 cells. BJeLR (HRASV12) viability, CellTiter-Glo ATP luminescence, 48 h. inhibition, % (test concentration not listed). 300,000 tested, 0.17% active. AID 1554, 2009; in the data active = inhibition above about 50%; inconclusive = no clear call, values can overlap the other calls
Anthrax LF inh2: Bacillus anthracis LF protease inhibitors, primary screen, biochemical, multiplex microsphere, MLPCN library | Lethal factor (Bacillus anthracis), P15917 | multiplex microsphere protease cleavage assay | inhibition, % at 10 µM | 360,000 tested, 0.12% active
Target sequence (P15917 whole entry, looked up): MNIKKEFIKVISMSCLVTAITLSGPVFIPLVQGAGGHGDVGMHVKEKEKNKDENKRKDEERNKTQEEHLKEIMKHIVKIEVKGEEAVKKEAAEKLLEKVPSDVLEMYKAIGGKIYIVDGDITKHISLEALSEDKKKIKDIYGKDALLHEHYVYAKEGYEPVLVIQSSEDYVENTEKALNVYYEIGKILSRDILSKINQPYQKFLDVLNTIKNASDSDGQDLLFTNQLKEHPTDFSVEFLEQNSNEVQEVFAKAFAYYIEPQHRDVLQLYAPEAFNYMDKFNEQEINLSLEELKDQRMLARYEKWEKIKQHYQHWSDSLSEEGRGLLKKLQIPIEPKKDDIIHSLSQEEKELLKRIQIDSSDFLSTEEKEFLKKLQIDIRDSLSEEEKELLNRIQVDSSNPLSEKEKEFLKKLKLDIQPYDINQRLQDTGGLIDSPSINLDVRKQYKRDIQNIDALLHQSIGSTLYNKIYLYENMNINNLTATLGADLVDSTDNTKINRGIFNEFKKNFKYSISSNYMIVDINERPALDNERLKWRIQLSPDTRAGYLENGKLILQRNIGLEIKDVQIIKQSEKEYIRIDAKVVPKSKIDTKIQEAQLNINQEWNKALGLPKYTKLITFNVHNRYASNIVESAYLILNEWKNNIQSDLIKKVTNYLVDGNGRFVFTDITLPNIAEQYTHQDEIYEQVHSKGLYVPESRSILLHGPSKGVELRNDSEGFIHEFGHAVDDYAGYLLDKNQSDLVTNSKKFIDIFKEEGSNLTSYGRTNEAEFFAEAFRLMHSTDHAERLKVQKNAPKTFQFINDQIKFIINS
Large screens that a line does not name were inactive. Rule as the data show it, unless noted: active = inhibition above about 30%; inconclusive = no clear call, values can overlap the other calls; inactive = below that.

Cc1nc2ccc(S(=O)(=O)NCC(=O)Nc3ccc(F)cc3)cc2s1	none
Cc1onc(-c2ccccc2Cl)c1C(=O)Nc1ccc(-c2cn3cccnc3n2)cc1	BoNT A protease inconclusive, Autofluor counter 16485
COc1ccc(CN2CC[C@@H]3CN(C(C)=O)[C@H](c4ccccc4Br)C[C@@H]32)cc1	none (no result: SARS 3CLpro inh, BJeLR viability)
Cn1cc(C(=O)N2CCC3(CC2)OCCO3)c2c3ccccc3n(C)c2c1=O	Autofluor counter 23087
CC(C)C(=O)Nc1cccc(C(=O)Nc2ccccc2C(=O)O)c1	Autofluor counter 20875
O=C(Nc1cccnc1)c1ccc2c(c1)C(=O)N(Cc1cccnc1)C2=O	Autofluor counter 23004
COCCNC(=O)C1(C)CCN(C(=O)/C=C/c2ccccc2)C1 (configuration not stated)	none (no result: SARS 3CLpro inh, BJeLR viability)
CC(=O)Nc1ccc(NC(=O)C2CCN(c3ccc(C(F)(F)F)cn3)CC2)cc1	none
CC(=O)N1CCN(Cc2nc3cc(NC(=O)Cn4nc(C)c5ccccc5c4=O)ccc3n2C)CC1	none
O=C(COC(=O)c1ncc(Cl)c(Cl)c1Cl)Nc1cccnc1Cl	none (no result: SARS 3CLpro inh)
CNC(=O)C12CCC(C)(c3nc4cc(C)c(C)cc4nc31)C2(C)C (configuration not stated)	Autofluor counter 23268
O=C(NCc1ccccc1Cl)C1CCCN1S(=O)(=O)c1ccccc1F (configuration not stated)	none
N#C/C(=C\c1cccc(O)c1)C(=O)N1CCCCC1	BoNT-F LC inh 47
Cc1ccc(S(=O)(=O)NCC(c2ccc3c(c2)OCO3)N2CCN(c3ccccc3)CC2)cc1 (configuration not stated)	none (no result: SARS 3CLpro inh, BoNT A protease, BoNT-F LC inh, Autofluor counter, Anthrax LF inh2)
COc1ccc(C(C)C)cc1S(=O)(=O)Nc1ccc(Cl)cn1	BoNT A protease inconclusive, Autofluor counter 22386
CC(=O)Nc1cccc(NC(=O)CSc2nnc3ccccn23)c1	none (no result: SARS 3CLpro inh, BJeLR viability)
COC(=O)C1=CN(c2ccc(OC)cc2)C=C(C(=O)OC)C1c1ccc(C)c([N+](=O)[O-])c1	none
O=C(Cn1ccc(=O)[nH]c1=O)c1ccc([N+](=O)[O-])o1	none (no result: SARS 3CLpro inh, BJeLR viability)
OCC1OC(Oc2c[nH]c3ccccc23)C(O)C(O)C1O (configuration not stated)	none (no result: SARS 3CLpro inh)
COc1ccc(NC(=O)C2CCN(c3nc(C)cc(C)n3)CC2)cc1	none
COc1ccc(-n2nnnc2SCC(=O)Nc2nc3c(s2)CCCC3)cc1	none
Cc1cc(-n2c(SCC(=O)NCc3cccs3)nc3n[nH]c(C)c3c2=N)ccc1Cl	Autofluor counter 23384
CCC(C)NC(=O)Nc1ccc(C)cc1C (configuration not stated)	none
O=C(NCc1ccccc1Cl)C1CCN(S(=O)(=O)N2CCCCCC2)CC1	Autofluor counter 17397
CC(=O)c1ccc(OCC(=O)OCc2cc(-c3ccco3)on2)cc1	none (no result: SARS 3CLpro inh, BJeLR viability)
O=C(O)/C(=C\c1ccc(Cl)cc1)c1ccc(F)cc1	none
COc1cc(C(=O)Nc2ccc(S(=O)(=O)N3CCc4ccccc43)cc2)cc(OC)c1OC	Autofluor counter 18077
CCOC(=O)c1c(-c2ccccc2)csc1NC(=O)c1ccc(N2C(=O)CCC2=O)cc1	Autofluor counter 22792
Cc1nc2c(=O)oc3ccccc3c2n1-c1ccccc1	none
O=C(CN1CCN(C/C=C/c2ccccc2)CC1)NC(=O)NC1CCCCC1	none
CN1CCN(CC(=O)Nc2c(C(=O)C3CC3)oc3ccccc23)CC1	Autofluor counter 22556
CCn1c(SCC(=O)Nc2nccs2)nnc1-c1ccc(C)cc1	Autofluor counter inconclusive
CC1CCc2c(sc(N)c2C(N)=O)C1 (configuration not stated)	Autofluor counter 17162
COc1ccc(C(C)=O)cc1CN1C(=O)C(C)N(c2ccc(C)cc2)C1=O (configuration not stated)	BoNT A protease inconclusive, Autofluor counter 18676
CCCNC(=O)C(Sc1ccccc1)c1ccccc1 (configuration not stated)	none
COc1cccc(/C=N/n2c(=S)n(C)c3cc(C)c(C)cc32)c1OC	BoNT A protease inconclusive, Autofluor counter 22389
Cc1onc(-c2ccccc2Cl)c1C(=O)N1CC(C)OC(C)C1 (configuration not stated)	BoNT A protease inconclusive, Autofluor counter 23411
Cc1ccc(Nc2nnc(SCC(=O)NC3CC3)s2)cc1	none (no result: SARS 3CLpro inh, BJeLR viability)
